Reference: PMC5540273 (PLoS ONE, 2017)

Columns and labels:
Details in all cases: concentration: 1 μM, replicates: in singlicate; n = 1
PRKX = test system: PRKX
PRP4 = test system: PRP4
PYK2 = test system: T1, PYK2
T1 construct: gene PTK2B

QSK = test system: QSK
RAF1 = test system: RAF1
RET = test system: RET
RIOK1 = test system: RIOK1
RIOK2 = test system: RIOK2
RIOK3 = test system: RIOK3
RIPK1 = test system: RIPK1
RIPK2 = test system: RIPK2
RIPK4 = test system: RIPK4
RIPK5 = test system: RIPK5
ROCK1 = test system: ROCK1
ROCK2 = test system: ROCK2
ROS1 = test system: ROS1
[1] = test system: RPS6KA4(Kin.Dom.1-N-terminal)
[2] = test system: RPS6KA4(Kin.Dom.2-C-terminal)
[3] = test system: RPS6KA5(Kin.Dom.1-N-terminal)
[4] = test system: RPS6KA5(Kin.Dom.2-C-terminal)
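Also: KINOMEscan kinase panel screen.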

| Compound | %Inh (PRKX) [%] | %Inh (PRP4) [%] | %Inh (PYK2) [%] | %Inh (QSK) [%] | %Inh (RAF1) [%] | %Inh (RET) [%] | %Inh (RIOK1) [%] | %Inh (RIOK2) [%] | %Inh (RIOK3) [%] | %Inh (RIPK1) [%] | %Inh (RIPK2) [%] | %Inh (RIPK4) [%] | %Inh (RIPK5) [%] | %Inh (ROCK1) [%] | %Inh (ROCK2) [%] | %Inh (ROS1) [%] | %Inh [1] [%] | %Inh [2] [%] | %Inh [3] [%] | %Inh [4] [%] |
| --- | --- | --- | --- | --- | --- | --- | --- | --- | --- | --- | --- | --- | --- | --- | --- | --- | --- | --- | --- | --- |
| COc1cc2ncn(-c3cc(OCc4ccc(S(C)(=O)=O)cc4)c(C(N)=O)s3)c2cc1OC [GW869979] | 0 | 0 | 0 | 27 | 0 | 26 | 0 | 8 | 0 | 18 | 0 | 35 | 3 | 45 | 32 | 0 | 0 | 38 | 0 | 14 |
| Nc1ncnc2c1ncn2-c1ccc(Cl)cc1 [AH2635] | 0 | 36 | 21 | 0 | 1 | 9 | 51 | 0 | 35 | 17 | 2 | 2 | 0 | 30 | 0 | 23 | 20 | 0 | 0 | 8 |
| CN1C(=O)C(Nc2ccccc2)=C(c2ccccc2)C1=O [SB-300079] | 0 | 2 | 6 | 0 | 44 | 0 | 13 | 0 | 0 | 0 | 0 | 5 | 25 | 7 | 43 | 0 | 8 | 0 | 0 | 9 |
| COc1cc(Nc2nccc(N3CCC(NC(=O)C(C)c4ccc(Cl)cc4)C3)n2)cc(OC)c1OC (centres unmarked) [GSK1379757] | 5 | 23 | 10 | 2 | 10 | 7 | 58 | 0 | 54 | 20 | 0 | 0 | 16 | 0 | 0 | 31 | 0 | 0 | 0 | 0 |
| Nc1ncnc2c1ncn2-c1cccc2ccccc12 [SKF-97184] | 0 | 0 | 4 | 6 | 0 | 0 | 7 | 0 | 5 | 0 | 7 | 8 | 5 | 67 | 0 | 0 | 10 | 0 | 10 | 2 |
| C[C@@H]1CC[C@H](C(=O)NC2CCCCC2)CN1c1cc(-c2ccc3c(N)n[nH]c3c2)nc(N)n1 [GSK2291363] | 84 | 26 | 24 | 7 | 16 | 53 | 96.1 | 22 | 93.7 | 22 | 5 | 29 | 0 | 94.4 | 93.1 | 28 | 5 | 0 | 32 | 0 |
| COc1ccc(-n2cnc3c(N)ncnc32)cc1 [SKF-97236] | 15 | 0 | 0 | 0 | 0 | 34 | 14 | 28 | 0 | 0 | 15 | 9 | 10 | 5 | 20 | 0 | 12 | 0 | 15 | 0 |
| COc1cc(Nc2nccc(N3CCC(NC(=O)C4COc5ccccc5O4)C3)n2)cc(OC)c1OC (centres unmarked) [GSK1379761] | 15 | 32 | 18 | 2 | 7 | 2 | 66 | 0 | 43 | 7 | 0 | 0 | 0 | 26 | 37 | 54 | 0 | 0 | 0 | 0 |
| COc1cccc(C2=C(N(C)c3ccccc3)C(=O)NC2=O)c1 [SB-334865] | 25 | 41 | 8 | 1 | 12 | 17 | 39 | 0 | 0 | 0 | 17 | 19 | 0 | 0 | 12 | 0 | 8 | 0 | 20 | 0 |
| Fc1cccc(CSc2nnc(-c3ccc4c(c3)CCO4)o2)c1 | 7 | 0 | 8 | 0 | 2 | 0 | 0 | 5 | 8 | 3 | 12 | 0 | 0 | 12 | 0 | 0 | 0 | 4 | 16 | 9 |
